# Results reported in PubChem BioAssay.
# The source made the active and inactive calls.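 How the source made its calls, unless noted: active means NADPH fluorescence slope more negative than the mean of all samples by about 3 SD, 99.7% confidence; inactive means the rest.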
# Assays:
# [1] = endothelial E-selectin expression blockers – imaging, HUVEC, immunofluorescence, MLSMR starter and 10KST1 sets, primary screen (AID 487;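 active means visually confirmed hit in the image check and inhibition above 20%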;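 on inhibition: signal is fraction of cell area covered by stained E-selectin grains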;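 on nuclei count: 100% = median nuclei count of all wells on the same plate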); details: HUVEC TNFalpha-induced E-selectin immunofluorescence imaging, at 2 µM; inhibition: stronger effect = higher value; nuclei count: measured here: cell number, toxicity
# [2] = Primary imaging screen for DUSP6 inhibitors that restore phospho-Erk in transfected HeLa cells, chemical complementation (AID 609;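 active means compounds giving at least 50% inhibition in the cell-based MKP-3 phosphatase rescue imaging test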;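 on inhibition: phospho-Erk level distribution per well compared with pooled transfected vehicle control wells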); details: HeLa MKP-3 transfected, phospho-Erk imaging KS statistic, at 10 µM, cells stimulated with TPA for 15 min
# [3] = target: Dual specificity protein phosphatase 6 (Homo sapiens) (UniProt Q16828); assay: as above; details: HeLa MKP-3 transfected, phospho-Erk imaging KS statistic; at 10 µM; stronger effect = higher value; cells stimulated with TPA for 15 min
# [4] = target: Voltage-gated potassium channel subunit beta-2 (Rattus norvegicus) (UniProt P62483); assay: inhibitors of rat Kvbeta2 reductase activity – biochemical, NADPH fluorescence, primary screen (AID 622;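 active means fluorescence slope higher than the sample average by over 3 SD, cut at about -0.22 in these data, passing the limit was not always enough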;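 further: slope of raw intensity against log time taken from 70 to 1610 s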); details: recombinant KvBeta, 4-cyanobenzaldehyde reduction, at 10 µM, stronger effect = higher value
# [5] = target: Voltage-gated potassium channel subunit beta-2 (Rattus norvegicus) (UniProt P62483); assay: enhancers of rat Kvbeta2 NADPH turnover – biochemical, NADPH fluorescence, primary screen (AID 623); details: Recombinant KvBeta, NADPH fluorescence decrease slope, 10 min; at 10 µM; stronger effect = lower value;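 further: fluorescence intensity change per second fitted from 20 to 320 s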
# [6] = target: Muscarinic acetylcholine receptor M4 (Homo sapiens) (UniProt P08173); assay: M4-linked GIRK flux change, two-sided – cell-based, HEK293 M4/GIRK, thallium flux, BTC-AM, M4 allosteric agonist project, primary screen (AID 625;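 active means fluorescence slope after compound addition differing from the mean of all tested samples at 99.7% confidence, mostly higher but some lower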;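 further: thallium influx through GIRK channels coupled to M4 in HEK293 cells with BTC-AM dye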); details: at 10 µM, actives lie on both sides
# [7] = inhibitors of larval lipid processing in zebrafish, primary screen, whole organism, PED6 fluorescence, gall bladder and intestine (AID 686;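 active means a full or partial loss of lipid-probe fluorescence in the fish gall bladder, intestine or both, judged by eye; inactive means no fluorescence loss, or compound toxic to the fish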;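 further: larvae 5 to 7 days old with five fish per well; signal comes from phospholipase A2 cleavage of quenched PED6 carried via bile; overnight exposure to compound and PED6 before scoring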); details: Zebrafish larvae PED6 lipid processing, fluorescence scoring; screened at 20 µM (by protocol)
# [8] = loss of swimming-algae plug formation – whole organism, Chlamydomonas reinhardtii, WT vs cilia-less mutant, absorbance, 96-well, primary screen (AID 463189;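 active means inhibition at or above 50% relative to wild type and mutant plate controls; inactive means inhibition below 50%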;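 further: 0% = wild type cc124 cells in DMSO and 100% = ciliumless bld1 mutant cells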); details: Chlamydomonas reinhardtii gravitaxis, OD600 absorbance, 2 days; at 10 µM; stronger effect = higher value
# [9] = reduction of polyQ htt aggregates in cells – imaging, exon1htt(103Q)mCFP cells, high-content imaging, primary screen (AID 483;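 active means visual image review flags a hit and inhibition of aggregation exceeds 20%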;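 further: compound exposure lasted 3 days before fixation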;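 on nuclei count: percent of the per-plate median nuclei count of sample wells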); details: exon1htt(103Q)mCFP cell line, aggregate imaging, at 2 µM; inhibition of aggregation: stronger effect = higher value; nuclei count: measured here: cell count, toxicity
# [10] = target: Alpha-2C adrenergic receptor (Homo sapiens) (UniProt P18825); assay: compounds altering alpha2C-coupled GIRK flux – cell-based, HEK293 alpha2C/GIRK1/2, thallium flux, primary screen (AID 624;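 active means fluorescence slope after compound addition differing from the mean of all screened samples at 99.7% confidence, in either direction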;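 further: slope of fluorescence ratio to pre-addition baseline per second over 15 to 24 s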); details: thallium flux BTC fluorescence, at 10 µM, actives lie on both sides
# [11] = blockers of RIG-like receptor reporter activation – cell-based, Sendai virus stimulus, luciferase, 10K MLSCN set, TLR/RLR signaling modifier project, primary screen (AID 602276;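 active means inhibition at or above 50% at 10 µM; inactive means inhibition below 50%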;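 further: firefly luciferase from ISG56 promoter only with Renilla not read in this screen; 0% = Sendai virus plus DMSO and 100% = medium plus DMSO without virus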); details: HEK293 RL24 IRF3 luciferase reporter, at 10 µM, stronger effect = higher value
# [12] = TLR3 IRF3 reporter activation blockers – cell-based, poly I:C stimulus, luciferase, 10K MLSCN set, primary screen (AID 602277;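 active means inhibition of the reporter signal at or above 50%; inactive means inhibition below 50%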); details: HEK293-TLR3 RL24 IRF3 luciferase reporter, at 10 µM, stronger effect = higher value
# [13] = measured here: cell density z-score
# [14] = measured here: nuclear c-Myc green intensity z-score
# [15] = measured here: nuclear pErk red intensity z-score, stronger effect = higher value
# Chain of Alpha-2C adrenergic receptor (Homo sapiens) (P18825 whole entry, looked up): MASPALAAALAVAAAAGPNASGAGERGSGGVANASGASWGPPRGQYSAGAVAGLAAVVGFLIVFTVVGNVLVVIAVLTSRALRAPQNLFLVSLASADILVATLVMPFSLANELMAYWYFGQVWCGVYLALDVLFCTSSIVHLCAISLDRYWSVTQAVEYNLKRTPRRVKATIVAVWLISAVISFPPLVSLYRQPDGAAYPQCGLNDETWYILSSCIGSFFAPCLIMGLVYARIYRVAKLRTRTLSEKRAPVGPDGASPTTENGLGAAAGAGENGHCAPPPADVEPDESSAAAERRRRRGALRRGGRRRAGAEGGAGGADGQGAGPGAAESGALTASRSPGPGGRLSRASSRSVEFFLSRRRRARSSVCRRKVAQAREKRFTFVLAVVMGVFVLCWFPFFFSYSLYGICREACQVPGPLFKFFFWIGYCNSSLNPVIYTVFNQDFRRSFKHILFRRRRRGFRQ
# Chain of Voltage-gated potassium channel subunit beta-2 (Rattus norvegicus) (P62483 whole entry, looked up): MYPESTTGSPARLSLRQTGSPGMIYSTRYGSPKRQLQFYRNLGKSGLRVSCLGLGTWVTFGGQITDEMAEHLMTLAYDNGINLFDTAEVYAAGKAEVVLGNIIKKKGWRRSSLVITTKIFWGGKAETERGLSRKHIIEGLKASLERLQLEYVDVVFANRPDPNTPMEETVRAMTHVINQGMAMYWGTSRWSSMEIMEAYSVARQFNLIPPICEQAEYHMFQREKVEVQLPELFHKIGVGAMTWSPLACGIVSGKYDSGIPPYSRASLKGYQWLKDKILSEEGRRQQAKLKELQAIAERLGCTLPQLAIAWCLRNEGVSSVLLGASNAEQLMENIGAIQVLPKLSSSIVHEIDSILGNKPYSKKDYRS
# Chain of Muscarinic acetylcholine receptor M4 (Homo sapiens) (P08173 whole entry, looked up): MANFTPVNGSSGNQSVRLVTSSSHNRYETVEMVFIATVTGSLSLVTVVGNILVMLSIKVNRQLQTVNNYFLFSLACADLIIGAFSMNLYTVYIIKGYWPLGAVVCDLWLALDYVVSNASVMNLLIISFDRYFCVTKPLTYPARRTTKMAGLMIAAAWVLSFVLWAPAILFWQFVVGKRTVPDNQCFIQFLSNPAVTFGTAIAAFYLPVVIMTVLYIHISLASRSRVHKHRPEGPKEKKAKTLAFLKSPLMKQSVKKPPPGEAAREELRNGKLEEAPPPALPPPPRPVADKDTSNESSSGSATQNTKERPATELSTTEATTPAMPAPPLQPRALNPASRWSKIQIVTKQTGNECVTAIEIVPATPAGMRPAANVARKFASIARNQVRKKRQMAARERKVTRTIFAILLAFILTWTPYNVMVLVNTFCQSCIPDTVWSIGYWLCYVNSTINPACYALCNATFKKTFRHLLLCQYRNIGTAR
# Chain of Dual specificity protein phosphatase 6 (Homo sapiens) (Q16828 whole entry, looked up): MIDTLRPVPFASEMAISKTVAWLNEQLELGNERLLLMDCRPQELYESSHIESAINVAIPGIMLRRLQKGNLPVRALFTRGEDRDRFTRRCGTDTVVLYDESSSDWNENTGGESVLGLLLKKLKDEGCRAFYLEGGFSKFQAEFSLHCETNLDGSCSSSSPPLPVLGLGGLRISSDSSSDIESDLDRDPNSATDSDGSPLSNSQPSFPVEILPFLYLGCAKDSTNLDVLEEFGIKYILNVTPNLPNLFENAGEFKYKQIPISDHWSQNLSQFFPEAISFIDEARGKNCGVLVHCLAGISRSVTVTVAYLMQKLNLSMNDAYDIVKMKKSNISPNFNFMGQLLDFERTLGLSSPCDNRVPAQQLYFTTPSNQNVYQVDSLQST
smiles,measurement,setting,value
CCC1=Nc2ccccc2NC2=C1C(=O)CCC2,inhibition,[1],-65.4% (inactive)
same,nuclei count,[1],87.8%
same,z-score,[2]; [13],-1.25
same,z-score,[2]; [14],0.203
same,z-score,[2]; [15],-0.00909
same,inhibition,[3],3.66% (inactive)
same,fluorescence slope,[4],-0.427 (inactive)
same,NADPH fluorescence slope,[5],-3.7e-05 (inactive)
same,fluorescence slope,[6],0.00568 (inactive)
same,outcome,[7],inactive
same,inhibition,[8],23.6% (inactive)
C1CCC2=NCCCN2CC1,inhibition of aggregation,[9],7.9% (inactive)
same,nuclei count,[9],102%
same,inhibition,[1],-40.2% (inactive)
same,nuclei count,[1],99.2%
same,fluorescence slope,[4],-0.37 (inactive)
same,NADPH fluorescence slope,[5],4.2e-05 (inactive)
same,slope,[10],0.00592 (inactive)
same,inhibition,[11],10.9% (inactive)
same,inhibition,[12],20.9% (inactive)
CC(C)CCNC(=O)NC(=O)CSc1nnc(COc2ccccc2Cl)o1,inhibition of aggregation,[9],13.9% (inactive)
same,nuclei count,[9],98.5%
same,inhibition,[1],-53.1% (inactive)
same,nuclei count,[1],126%
same,fluorescence slope,[4],-0.513 (inactive)
same,NADPH fluorescence slope,[5],-7.7e-06 (inactive)
same,fluorescence slope,[6],0.00525 (inactive)
same,inhibition,[11],9.99% (inactive)
same,inhibition,[12],21% (inactive)
CN1[C@@H]2CC(OC(=O)[C@H](CO)c3ccccc3)C[C@H]1[C@@H]1O[C@@H]12 (stereo not given in full),inhibition,[1],-56.4% (inactive)
same,nuclei count,[1],129%
same,z-score,[2]; [13],0.18
same,z-score,[2]; [14],-0.245
same,z-score,[2]; [15],-0.715
same,inhibition,[3],15.3% (inactive)
same,fluorescence slope,[4],-0.461 (inactive)
same,NADPH fluorescence slope,[5],-3e-05 (inactive)
same,slope,[10],0.00551 (inactive)
same,inhibition,[11],2.34% (inactive)
same,inhibition,[12],25.9% (inactive)
COc1ccc(CCN(C)CCCC(C#N)(c2ccc(OC)c(OC)c2)C(C)C)cc1OC (stereo not given),inhibition,[1],-110% (inactive)
same,nuclei count,[1],114%
same,z-score,[2]; [13],-0.13
same,z-score,[2]; [14],-0.251
same,z-score,[2]; [15],-0.441
same,inhibition,[3],12.4% (inactive)
same,fluorescence slope,[4],-0.461 (inactive)
same,NADPH fluorescence slope,[5],-2.2e-05 (inactive)
same,inhibition,[11],2.16% (inactive)
same,inhibition,[12],27% (inactive)
CCOC(=O)C1CCCN(C(=O)c2cc3c(-c4cccc(OC)c4)nn(C)c3s2)C1 (stereo not given),fluorescence slope,[4],-0.355 (inactive)
same,NADPH fluorescence slope,[5],-3.7e-05 (inactive)
same,slope,[10],0.00666 (inactive)
same,outcome,[7],inactive
same,inhibition,[11],-33.2% (inactive)
same,inhibition,[12],39.4% (inactive)
CC1(C)CC(=O)C=C(NCCO)C1,inhibition,[1],-18.5% (inactive)
same,nuclei count,[1],146%
same,z-score,[2]; [13],1.01
same,z-score,[2]; [14],-0.173
same,z-score,[2]; [15],-0.675
same,inhibition,[3],20.8% (inactive)
same,fluorescence slope,[4],-0.395 (inactive)
same,NADPH fluorescence slope,[5],-5.8e-05 (inactive)
same,fluorescence slope,[6],0.00557 (inactive)
same,outcome,[7],inactive
same,inhibition,[8],40.3% (inactive)
Cc1ccc(N2CN=c3s/c(=C\c4cccnc4)c(=O)n3C2)cc1,inhibition,[1],-18.9% (inactive)
same,nuclei count,[1],87.4%
same,z-score,[2]; [13],-0.873
same,z-score,[2]; [14],0.442
same,z-score,[2]; [15],0.633
same,inhibition,[3],1.75% (inactive)
same,fluorescence slope,[4],-0.483 (inactive)
same,NADPH fluorescence slope,[5],-4.2e-05 (inactive)
same,fluorescence slope,[6],0.00552 (inactive)
same,outcome,[7],inactive
same,inhibition,[8],36.5% (inactive)
CCOc1ccc2[nH]c(C)cc(=O)c2c1,fluorescence slope,[4],-0.554 (inactive)
same,NADPH fluorescence slope,[5],1.5e-05 (inactive)
same,slope,[10],0.00617 (inactive)
same,inhibition,[11],-6.31% (inactive)
same,inhibition,[12],16% (inactive)
CC(C)(C)C1CCc2onc(C(=O)Nc3cnn(Cc4ccc(F)cc4)c3)c2C1 (stereo not given),fluorescence slope,[4],-0.58 (inactive)
same,NADPH fluorescence slope,[5],1.6e-05 (inactive)
same,fluorescence slope,[6],0.00687 (inactive)
same,inhibition,[11],12% (inactive)
same,inhibition,[12],19.7% (inactive)
Cn1c(=O)oc2cc(S(=O)(=O)NCCC(=O)N3CCc4ccccc4C3)ccc21,fluorescence slope,[4],-0.514 (inactive)
same,NADPH fluorescence slope,[5],-9.1e-05 (inactive)
same,slope,[10],0.00621 (inactive)
same,inhibition,[11],13.9% (inactive)
same,inhibition,[12],18.7% (inactive)
CCOC(=O)C1CCCN(c2cc(=O)n(Cc3ccc(F)cc3)c(=O)[nH]2)C1 (stereo not given),fluorescence slope,[4],-0.387 (inactive)
same,NADPH fluorescence slope,[5],-1.6e-05 (inactive)
same,fluorescence slope,[6],0.0077 (inactive)
same,inhibition,[11],11.9% (inactive)
same,inhibition,[12],19.7% (inactive)
Clc1ccc(-c2nnc3sc(-c4ccc(Br)o4)nn23)cc1,inhibition of aggregation,[9],10.6% (inactive)
same,nuclei count,[9],97.9%
same,inhibition,[1],-136% (inactive)
same,nuclei count,[1],181%
same,fluorescence slope,[4],-0.346 (inactive)
same,NADPH fluorescence slope,[5],2.1e-05 (inactive)
same,slope,[10],0.0087 (inactive)
same,inhibition,[11],6.08% (inactive)
same,inhibition,[12],-13% (inactive)
CCOC(=O)CNC(=O)C(Cc1ccccc1)NS(=O)(=O)c1ccc2c(c1)CCC(=O)N2 (stereo not given),fluorescence slope,[4],-0.438 (inactive)
same,NADPH fluorescence slope,[5],-0.000333 (inactive)
same,fluorescence slope,[6],0.00524 (inactive)
same,inhibition,[11],0.424% (inactive)
same,inhibition,[12],15.6% (inactive)
CN(C)CCOC(c1ccccc1)c1ccccc1,inhibition,[1],-7% (inactive)
same,nuclei count,[1],124%
same,z-score,[2]; [13],-0.686
same,z-score,[2]; [14],0.456
same,z-score,[2]; [15],0.78
same,inhibition,[3],5.42% (inactive)
same,fluorescence slope,[4],-0.465 (inactive)
same,NADPH fluorescence slope,[5],-4.4e-05 (inactive)
same,slope,[10],0.00555 (inactive)
same,inhibition,[11],11.6% (inactive)
same,inhibition,[12],38.5% (inactive)
COc1ccc(OC)c(C2=NOC(C(=O)Nc3c(C)n(C)n(-c4ccccc4)c3=O)C2)c1 (stereo not given),fluorescence slope,[4],-0.546 (inactive)
same,NADPH fluorescence slope,[5],-2.8e-05 (inactive)
same,slope,[10],0.0073 (inactive)
same,inhibition,[11],-3.88% (inactive)
same,inhibition,[12],17.6% (inactive)
Cc1cc(C)cc(N(CC(=O)Nc2cccc(C)n2)S(=O)(=O)c2c(C)noc2C)c1,fluorescence slope,[4],-0.598 (inactive)
same,NADPH fluorescence slope,[5],-3.4e-05 (inactive)
same,slope,[10],0.00547 (inactive)
same,inhibition,[11],11.9% (inactive)
same,inhibition,[12],42.2% (inactive)
CCCN1Cc2cccc(C(=O)NCc3cccs3)c2C1=O,fluorescence slope,[4],-0.393 (inactive)
same,NADPH fluorescence slope,[5],-4e-05 (inactive)
same,slope,[10],0.00508 (inactive)
same,outcome,[7],inactive
same,inhibition,[11],3.53% (inactive)
same,inhibition,[12],2.96% (inactive)
O=C(C1CCN(S(=O)(=O)c2cnc[nH]2)CC1)N1CCN(c2ncccn2)CC1,fluorescence slope,[4],-0.353 (inactive)
same,NADPH fluorescence slope,[5],-7e-05 (inactive)
same,slope,[10],0.00534 (inactive)
same,outcome,[7],inactive
same,inhibition,[11],-35.5% (inactive)
same,inhibition,[12],88.9% (active)
CCCNC(=O)C1CN(S(=O)(=O)c2ccccc2)CCN1S(=O)(=O)c1ccccc1 (stereo not given),fluorescence slope,[4],-0.512 (inactive)
same,NADPH fluorescence slope,[5],-3.4e-05 (inactive)
same,slope,[10],0.00614 (inactive)
same,inhibition,[11],9.56% (inactive)
same,inhibition,[12],19% (inactive)
CCC(C)(NC(=O)c1ccc(=O)[nH]c1)C(=O)NC1CCCC1 (stereo not given),fluorescence slope,[4],-0.551 (inactive)
same,NADPH fluorescence slope,[5],-5e-05 (inactive)
same,slope,[10],0.00548 (inactive)
same,inhibition,[11],8% (inactive)
same,inhibition,[12],24.2% (inactive)
